# Source: PubChem BioAssay (NCI)
# Compounds without any hit were thinned out: in the full panel of roughly 83,000, 20% have a hit.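 Activity criterion: percent growth below 10, measured after cells in 96-well plates were exposed to a single compound concentration for 48 hours.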 Values without a mark were called inactive. Active and inactive are the calls of the source.
# System: HCT-116 colon
# Assay: NCI-60 one-dose screen, 48 h (100 = growth as untreated, 0 = no growth, -100 = all killed)
# Conditions: 10 µM unless noted
row,SMILES,growth
1,CCOC(=O)C1=C(C)NC(C)=C(C(=O)OCC)C1(C)C,100%
2,Cc1[nH]c2ccc(F)cc2c1CCNC(=O)C1CCN(C(=O)c2ccccc2)C1 (stereo unspecified),99.7% [25 µM]
3,COc1ccc(C(=O)N2NC(=O)/C(=C/c3ccc(Br)cc3)N=C2c2ccccc2)cc1,75.5%
4,Cc1ccc(-c2cc3nc(-c4ccccc4)nc(C(Cl)Cl)n3n2)cc1,-87.6% (active)
5,O=C(Nc1cccc(-n2cc(-c3ccncc3)c(-c3ccc(Cl)c(O)c3)n2)c1)Nc1cccc(C(F)(F)F)c1,9.75% (active)
6,COC(OC)c1ccccc1,98.5%
7,COc1ccc(NC(=O)c2c(Nc3ccc(OC)cc3OC)n[nH]c2N)c(OC)c1,90.1%
8,CC(C)(C)n1cc(-c2ccnc(NCCCNS(=O)(=O)c3ccc(F)cc3)c2)c(-c2cccc(O)c2)n1,32%
9,O=C(C1=Cc2cc3ccccc3n2Cc2cnnn21)c1ccccc1,26.7%
10,N=C(N)c1ccc(-c2ccc(-c3cncc4ccccc34)s2)cc1F,-87.8% (active)
11,c1cc(C2=N[C@@H]3c4ccccc4C[C@@H]3O2)nc(C2=N[C@@H]3c4ccccc4C[C@@H]3O2)c1,103%
12,CN(C)c1oc(C2OC2c2ccccc2)nc1C#N (stereo unspecified),90.2%
13,COc1cccc(-c2cc3c(O)cc(C#N)cc3[nH]2)c1,89.9%
14,c1ccc(-c2nc(N3CCNCC3)c3nc(-c4ccccc4)oc3n2)cc1,-89.4% (active)
15,CN(C[C@H]1Cc2c(cccc2N2CCN(Cc3ccccn3)CC2)CN1)[C@H]1CCCc2cccnc21,30.8%
16,COc1ccc(-n2c(=O)sc3c(Cl)nc(C)nc32)c(OC)c1,64.7%
17,O=C(Nc1ccc(Cl)c(Cl)c1)NS(=O)(=O)c1cnccc1Oc1ccc(F)cc1,41.3%
18,S=C(S)NCCc1c[nH]c2ccccc12,96.1%
19,COc1ccc(Nc2[nH]n3c(=O)cc(-c4ccccc4)nc3c2C(=O)Nc2ccc(C)cc2)c(OC)c1,84.2%
20,COc1ccc(-n2c(=S)sc3c(Cl)nc(C)nc32)c(OC)c1,0.658% (active)

row,SMILES,growth
1,COc1ccc(-c2ccc(C)n2-c2ccc(-c3nc4ccccc4s3)cc2)cc1,85.5%
2,COc1cc(/C(C#N)=C/c2ccc3c(c2OC)OCO3)cc2c1OCO2,16.7%
3,Cc1ccc2ccccc2c1C[n+]1ccccc1,101%
4,COc1ccc(-c2ccc(-c3ccc(-c4ccc(C(=N)N)cc4)s3)s2)cc1OC,27.5%
5,O=C(CSc1nc2ccccc2[nH]1)Nc1ccc(-c2nc3ccccc3s2)c(Cl)c1,-90.2% (active)
6,O=c1ccn(-c2ncnc3nc[nH]c23)cc1,96.5%
7,CN(C[C@H]1Cc2c(cccc2N2CCN(c3ncccn3)CC2)CN1)[C@H]1CCCc2cccnc21,19.6%
8,COc1ccc(Nc2nn3c(-c4ccccc4)cc(-c4ccccc4)nc3c2C(N)=O)c(OC)c1,21.5%
9,COc1cc(-c2nn(-c3cccc(NC(=O)Nc4cccc(C(F)(F)F)c4)c3)cc2-c2ccncc2)ccc1Cl,0.0611% (active)
10,COc1ccc(C2C=C(c3ccc(Cl)cc3)N=C3SC=C(C)N32)c(Br)c1 (stereo unspecified),16%
11,O=C1C2(c3ccccc3)C(c3ccccc3)=C(c3ccccc3)C1(c1ccccc1)C1CC=CC12 (stereo unspecified),76%
12,CC(=O)Oc1csc(N(C(C)=O)c2cccc(C(F)(F)F)c2)n1,86.6%
13,COc1ccc(C2C=C(c3ccc(OC)c(OC)c3)N=C3SC=C(C)N32)c(Br)c1 (stereo unspecified),105%
14,CCC(=O)OC1=CN2C(=NC(c3ccc(N)cc3)=CC2c2cc(OC)c(OC)c(OC)c2)S1 (stereo unspecified),17.9%
15,C=C1CCC2C(C)(CO)C(O)CCC2(C)C1C/C=C1/C(=O)OCC1Oc1ccccc1C (stereo unspecified),71.4%
16,CCCCCCCC/C=C/CCCCCCCC1=NC(C)(C)CN1C(C)(C)CO,-99.4% (active)
17,CN(C)c1cccc2c(S(=O)(=O)/N=C(\N)Nc3nc4ccccc4s3)cccc12,42.4%
18,N/C(=N\S(=O)(=O)c1ccccc1)Nc1nc2ccccc2s1,97.5%
19,COc1ccc(Nc2[nH]n3c(=O)cc(C)nc3c2C(N)=O)c(OC)c1,97.8%

# System: HCC-2998 colon
# Assay: as above
# Conditions: 10 µM unless noted
row,SMILES,growth
1,CCOC(=O)C1=C(C)NC(C)=C(C(=O)OCC)C1(C)C,108%
2,Cc1[nH]c2ccc(F)cc2c1CCNC(=O)C1CCN(C(=O)c2ccccc2)C1 (stereo unspecified),106% [25 µM]
3,COc1ccc(C(=O)N2NC(=O)/C(=C/c3ccc(Br)cc3)N=C2c2ccccc2)cc1,105%
4,O=C(Nc1cccc(-n2cc(-c3ccncc3)c(-c3ccc(Cl)c(O)c3)n2)c1)Nc1cccc(C(F)(F)F)c1,40.1%
5,COC(OC)c1ccccc1,93.6%
6,COc1ccc(NC(=O)c2c(Nc3ccc(OC)cc3OC)n[nH]c2N)c(OC)c1,107%
7,CC(C)(C)n1cc(-c2ccnc(NCCCNS(=O)(=O)c3ccc(F)cc3)c2)c(-c2cccc(O)c2)n1,9.22% (active)
8,O=C(C1=Cc2cc3ccccc3n2Cc2cnnn21)c1ccccc1,71.7%
9,N=C(N)c1ccc(-c2ccc(-c3cncc4ccccc34)s2)cc1F,-98.2% (active)
10,c1cc(C2=N[C@@H]3c4ccccc4C[C@@H]3O2)nc(C2=N[C@@H]3c4ccccc4C[C@@H]3O2)c1,104%
11,CN(C)c1oc(C2OC2c2ccccc2)nc1C#N (stereo unspecified),97.3%
12,COc1cccc(-c2cc3c(O)cc(C#N)cc3[nH]2)c1,93.8%
13,c1ccc(-c2nc(N3CCNCC3)c3nc(-c4ccccc4)oc3n2)cc1,-90.3% (active)
14,CN(C[C@H]1Cc2c(cccc2N2CCN(Cc3ccccn3)CC2)CN1)[C@H]1CCCc2cccnc21,94%
15,COc1ccc(-n2c(=O)sc3c(Cl)nc(C)nc32)c(OC)c1,87.3%
16,O=C(Nc1ccc(Cl)c(Cl)c1)NS(=O)(=O)c1cnccc1Oc1ccc(F)cc1,76.7%
17,S=C(S)NCCc1c[nH]c2ccccc12,115%
18,COc1ccc(Nc2[nH]n3c(=O)cc(-c4ccccc4)nc3c2C(=O)Nc2ccc(C)cc2)c(OC)c1,111%
19,COc1ccc(-n2c(=S)sc3c(Cl)nc(C)nc32)c(OC)c1,35.4%

row,SMILES,growth
1,COc1ccc(-c2ccc(C)n2-c2ccc(-c3nc4ccccc4s3)cc2)cc1,91.7%
2,COc1cc(/C(C#N)=C/c2ccc3c(c2OC)OCO3)cc2c1OCO2,12.8%
3,Cc1ccc2ccccc2c1C[n+]1ccccc1,95.2%
4,COc1ccc(-c2ccc(-c3ccc(-c4ccc(C(=N)N)cc4)s3)s2)cc1OC,-68.6% (active)
5,O=C(CSc1nc2ccccc2[nH]1)Nc1ccc(-c2nc3ccccc3s2)c(Cl)c1,95.3%
6,O=c1ccn(-c2ncnc3nc[nH]c23)cc1,106%
7,CN(C[C@H]1Cc2c(cccc2N2CCN(c3ncccn3)CC2)CN1)[C@H]1CCCc2cccnc21,53.9%
8,COc1ccc(Nc2nn3c(-c4ccccc4)cc(-c4ccccc4)nc3c2C(N)=O)c(OC)c1,86.9%
9,COc1cc(-c2nn(-c3cccc(NC(=O)Nc4cccc(C(F)(F)F)c4)c3)cc2-c2ccncc2)ccc1Cl,-18.4% (active)
10,O=C1C2(c3ccccc3)C(c3ccccc3)=C(c3ccccc3)C1(c1ccccc1)C1CC=CC12 (stereo unspecified),87.7%
11,CC(=O)Oc1csc(N(C(C)=O)c2cccc(C(F)(F)F)c2)n1,108%
12,COc1ccc(C2C=C(c3ccc(OC)c(OC)c3)N=C3SC=C(C)N32)c(Br)c1 (stereo unspecified),110%
13,CCC(=O)OC1=CN2C(=NC(c3ccc(N)cc3)=CC2c2cc(OC)c(OC)c(OC)c2)S1 (stereo unspecified),89%
14,C=C1CCC2C(C)(CO)C(O)CCC2(C)C1C/C=C1/C(=O)OCC1Oc1ccccc1C (stereo unspecified),125%
15,CCCCCCCC/C=C/CCCCCCCC1=NC(C)(C)CN1C(C)(C)CO,-93.4% (active)
16,CN(C)c1cccc2c(S(=O)(=O)/N=C(\N)Nc3nc4ccccc4s3)cccc12,70.4%
17,N/C(=N\S(=O)(=O)c1ccccc1)Nc1nc2ccccc2s1,107%
18,COc1ccc(Nc2[nH]n3c(=O)cc(C)nc3c2C(N)=O)c(OC)c1,108%
